The results in this text go back to PubChem BioAssay (Tox21).

Values without a mark were called inactive. Records with an inconclusive call do not appear. Active and inactive are the calls of the source. Unless noted, the call rests on the fitted dose curve; in most records, active means well fitted curve in the direction sought with a large enough effect in the repeat runs; inconclusive means weak or mixed curves; inactive means no such curve, though single readings can be large; an effect the other way counts as inactive or inconclusive.

The nature of experiment [1]: qHTS assay to identify small molecule agonists of the hypoxia (HIF-1) signaling pathway - cell viability counter screen (AID 1224844; calls by dose curve; further: nearly all actives have a fitted effect of over 50% in size). The method in brief:
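HRE-bla ME-180 cells, 2,000/well in 0.5% dialyzed FBS medium, treated 17 h at 37C with compounds. Viability read in the same wells as the bla reporter, by CellTiter-Glo luminescence after 30 min at room temperature.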

Experiment [2] in a line: qHTS assay to identify small molecule agonists of H2AX (AID 1224845; active means well fitted activation curve with a large enough effect in the signal ratio in the repeat runs, not every such curve was filed as active; the % refers to the signal ratio). The method in brief:
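Wild-type CHO-K1 cells, plated overnight, exposed 3hr at 37C to 15 concentrations (0.76% DMSO final). Lysed, then HTRF anti-pH2AX (S139) cryptate and anti-H2AX-d2 antibodies, 24 hr room temperature; 665/620 nm emission read.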
On the technique in general: In qHTS, concentration-response curves come from the screen itself.

A short description of experiment [3]: qHTS assay to identify small molecule agonists of the hypoxia (HIF-1) signaling pathway (AID 1224846; active means well fitted activation curve with a large enough effect in the signal ratio in the repeat runs, not every such curve was filed as active; the % refers to the signal ratio). The method in brief:
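HRE-bla ME-180 beta-lactamase reporter cells in medium with 0.5% dialyzed FBS, pre-incubated 5 h then exposed to compounds 17 h at 37C, 5% CO2; reporter induction read with CCF4-AM FRET substrate.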

Experiment [4] in a line: qHTS assay to identify small molecule agonists of H2AX - cell viability counter screen (AID 1224847; calls by dose curve; further: top concentration of the series differs between compounds; nearly all actives have a fitted effect of over 30% in size). The method in brief: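 Read-out: CellTiter-Glo luminescence, 30 min RT. Cells: wild-type CHO-K1, 1000/well, 10% FBS, plated overnight at 37C. Treatment: 15 concentrations, 3 hr, 37C, 0.76% DMSO.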
A short description of experiment [5]: qHTS assay to identify small molecule antagonists of the estrogen related receptor (ERR) signaling pathway from Tox21 library (AID 1224848). Further: nearly all actives have a fitted effect of over 50% in size. Further: potency means the concentration at half of the fitted maximal effect. The method in brief:
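ERR reporter cell line (from NTP) seeded 2,000 cells/well, rested 6 h at 37 C/5% CO2, then pin-dosed with compounds in DMSO. After 18 h at 37 C, ONE-Glo added; luminescence read after 30 min at room temperature.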

The nature of experiment [6]: qHTS assay to identify small molecule agonists of the estrogen related receptor (ERR) signaling pathway from Tox21 library (AID 1224849; calls by dose curve; further: nearly all actives have a fitted effect of over 15% in size). The note with it: ERR reporter cell line, ONE-Glo luciferase, 18 h; at 92.4 µM (top of the series) unless noted. The method in brief:
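ERR reporter cells (NTP line) pre-incubated 6 hours at 37 C, then exposed to compounds for 18 hours at 37 C. ONE-Glo luciferase luminescence was read after 30 minutes at room temperature.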

Experiment [7] can be described thus: qHTS RealTime-Glo MT Cell Viability Assay in HepG2 cells - 24 hour (AID 1224867). Further: nearly all actives have a fitted effect of over 50% in size. The method in brief:
(§1)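 HepG2 cells (600/well) were dispensed with RealTime-Glo reagents, incubated 5 h at 37 °C, then treated with compounds in DMSO for up to 40 h. Nonlytic NanoLuc luminescence reflecting viable cells was read at each stated time point.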

Experiment [8] in a line: qHTS RealTime-Glo MT Cell Viability Assay in HEK293 cells - 32 hour (AID 1224868). Further: top concentration of the series differs between compounds; nearly all actives have a fitted effect of over 50% in size. The method in brief: (§2)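 HEK293 cells seeded with NanoLuc/prosubstrate reagent, rested 5 h at 37 C, then dosed and kept at 37 C up to 40 h. Nonlytic real-time luminescence from viable cells read at 0, 8, 16, 24, 32 and 40 h.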
Experiment [9] can be described thus: A CellTox Green Cytotoxicity Assay to monitor cytotoxicity in HEK293 cells - 0 hour (AID 1224869). Further: nearly all actives have a fitted effect of over 50% in size. The method in brief:
(§3)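 HEK293 cells, 600/well, were preincubated 5 hours and then exposed to compounds at 37 C for up to 40 hours. A cell-impermeant cyanine dye staining dead-cell DNA was read by fluorescence at 0, 8, 16, 24, 32 and 40 h time points.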

The nature of experiment [10]: qHTS RealTime-Glo MT Cell Viability Assay in HepG2 cells - 40 hour (AID 1224870). Further: nearly all actives have a fitted effect of over 50% in size. The method in brief: (§4)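 HepG2 cells (600/well) mixed with RealTime-Glo MT reagent, settled 5 h at 37 C/5% CO2 before compound addition. Nonlytic NanoLuc luminescence from viable-cell prosubstrate reduction read repeatedly during 40 h treatment at 37 C.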
Experiment [11] can be described thus: A CellTox Green Cytotoxicity Assay to monitor cytotoxicity in HEK293 cells - 40 hour (AID 1224871). Further: nearly all actives have a fitted effect of over 45% in size. The method in brief: as §3
Experiment [12] is described as follows: qHTS RealTime-Glo MT Cell Viability Assay in HEK293 cells - 16 hour (AID 1224872). The method in brief:
as §2

Experiment [13] can be described thus: qHTS RealTime-Glo MT Cell Viability Assay in HepG2 cells - 8 hour (AID 1224873). Further: nearly all actives have a fitted effect of over 55% in size. The method in brief:
as §4

Experiment [14] is described as follows: A CellTox Green Cytotoxicity Assay to monitor cytotoxicity in HEK293 cells - 24 hour (AID 1224875). Further: nearly all actives have a fitted effect of over 45% in size. The method in brief:
as §3

Experiment [15] in a line: A CellTox Green Cytotoxicity Assay to monitor cytotoxicity in HepG2 cells - 16 hour (AID 1224876). Further: nearly all actives have a fitted effect of over 45% in size. The method in brief: (§5)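 HepG2 cells, 600/well, preincubated 5 h with CellTox Green dye, then exposed to Tox21 compounds in DMSO at 37 C for up to 40 h. Dead-cell DNA fluorescence read at the indicated time point.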
Experiment [16] in a line: qHTS RealTime-Glo MT Cell Viability Assay in HepG2 cells - 32 hour (AID 1224877). Further: nearly all actives have a fitted effect of over 55% in size. The method in brief:
as §1

A short description of experiment [17]: A CellTox Green Cytotoxicity Assay to monitor cytotoxicity in HepG2 cells - 40 hour (AID 1224879). Further: nearly all actives have a fitted effect of over 40% in size. Further: potency means the concentration at half of the fitted maximal effect. The method in brief:
as §5

Experiment [18] is described as follows: qHTS RealTime-Glo MT Cell Viability Assay in HEK293 cells - 0 hour (AID 1224880). Further: top concentration of the series differs between compounds; nearly all actives have a fitted effect of over 45% in size. The method in brief: (§6)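 600 cells/well were plated with the nonlytic NanoLuc/prosubstrate reagent, pre-incubated 5 h, then given 23 nL of compound in DMSO. Incubation at 37 C for 40 h, with luminescence from viable-cell-reduced substrate read repeatedly from 0 h.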
The nature of experiment [19]: A CellTox Green Cytotoxicity Assay to monitor cytotoxicity in HepG2 cells - 24 hour (AID 1224878). Further: nearly all actives have a fitted effect of over 45% in size. The method in brief:
as §5

Experiment [20] can be described thus: qHTS RealTime-Glo MT Cell Viability Assay in HEK293 cells - 40 hour (AID 1224874). Further: nearly all actives have a fitted effect of over 50% in size. The conditions noted are these: RealTime-Glo luminescence; max response: active compounds read low. The method in brief:
as §6
On the % scale 0 is the no-effect control and ±100 the full control effect.

Turning to `CCOC(=O)CCN(SN(C)C(=O)Oc1cccc2c1OC(C)(C)C2)C(C)C`, the Potency result in experiment [1], in experiment [2], in experiment [3], in [4], in experiment [7] and in [8] was “inactive” throughout. For the same compound, the Potency entry in [9], in [10], in experiment [11], in [12], in experiment [13] and in experiment [14] was “inactive” in each case. The Potency result in experiment [15], in [16], in [17] and in experiment [18] was “inactive” in each case. For the same compound, the Potency in experiment [5] was 61.1 µM (active). In addition, the activity change, positive = activation in experiment [6] is -43.3%.
In the case of `CCOP(=O)(OCC)Oc1cc(C)nc(C(C)C)n1`, the Potency result in [1], in experiment [2], in experiment [3], in experiment [4], in experiment [5] and in [7] was “inactive” each time. Further, the Potency entry in [8], in experiment [9], in experiment [10], in experiment [11], in [12] and in [13] was “inactive” in each case. The Potency entry in [14], in experiment [15], in experiment [16], in experiment [19], in experiment [17] and in [18] was “inactive” in each case. In addition, the activity change, positive = activation in [6] is -6.77%.
Consider `N#CSCc1ccccc1`, for which the Potency result in experiment [1], in experiment [2], in experiment [3], in experiment [4], in experiment [7] and in experiment [8] was “inactive” throughout. For the same compound, the Potency result in [9], in experiment [10], in experiment [11], in experiment [12], in experiment [13] and in [14] was “inactive” in each case. The Potency entry in experiment [15], in [16], in experiment [19], in [17] and in experiment [18] was “inactive” throughout. Besides, the max response in experiment [20] was -24.3%.
With `Cc1cnc2c(C(=O)O)c(Cl)ccc2c1`, the Potency entry in experiment [1], in experiment [2], in experiment [3], in experiment [4], in experiment [7] and in experiment [8] was “inactive” throughout. In addition, the Potency entry in [9], in [10], in experiment [11], in experiment [12], in [13] and in experiment [14] was “inactive” each time. The Potency result in experiment [15], in [16], in experiment [19], in [17] and in experiment [18] was “inactive” throughout. Besides, in experiment [6], the activity change, positive = activation was -0.863%. The max response in [20] is 3.08%.
On to `CC[C@]1(O)CC[C@H]2[C@@H]3CCC4=CCCC[C@@H]4[C@H]3CC[C@@]21C`, for which the Potency entry in [1], in experiment [2], in experiment [3], in experiment [4], in [7] and in experiment [9] was “inactive” in each case. Also, the Potency result in experiment [10], in experiment [11], in experiment [12], in experiment [13], in experiment [14] and in [15] was “inactive” each time. Also, the Potency result in [16], in experiment [19] and in experiment [18] was “inactive” in each case. For the same compound, in experiment [6], the activity change, positive = activation was -21.6% [at 42.5 µM]. Further, the Potency in experiment [17] is 23.9 µM (active).
As for `ClC1(Cl)C2(Cl)C3(Cl)C4(Cl)C(Cl)(Cl)C5(Cl)C3(Cl)C1(Cl)C5(Cl)C24Cl` (configuration not stated), the Potency entry in experiment [1], in experiment [2], in [3], in experiment [4], in experiment [7] and in [8] was “inactive” in each case. The Potency entry in [9], in experiment [10], in experiment [11], in experiment [12], in experiment [13] and in experiment [14] was “inactive” throughout. Further, the Potency entry in experiment [15], in experiment [16], in [17] and in experiment [18] was “inactive” each time. The activity change, positive = activation in experiment [6] is 2.52%. In addition, the max response in experiment [20] is -13.1%.
As for `C#CCO`, the Potency result in experiment [1], in experiment [2], in [3], in experiment [4], in experiment [7] and in experiment [8] was “inactive” in each case. For the same compound, the Potency result in experiment [9], in [10], in experiment [11], in experiment [12], in [13] and in [14] was “inactive” each time. Moreover, the Potency result in experiment [15], in experiment [16], in experiment [19], in experiment [17] and in experiment [18] was “inactive” in each case. Moreover, the max response in experiment [20] is 3.5%.
